Assay results reported in PubChem BioAssay (Tox21).
A number with no mark means an inactive call. Calls of active or inactive are those of the source. Calls follow the shape of the full dose curve.
% is scaled to controls: 0 for no effect and ±100 for the full control effect.

Experiment: qHTS assay to identify small molecule agonists of the sonic hedgehog signaling (Shh) pathway (AID 1259368);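 also: NIH/3T3-derived 3T3Gli1-Luc cells carrying a stable Gli1-driven firefly luciferase reporter; nearly all actives have a fitted effect of over 15% in size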
Conditions: NIH/3T3 Gli1-Luc reporter, luciferase, 24 h, hits give high values; series mostly up to 92.4 µM
Description: National Center for Advancing Translational Sciences [NCATS]
NIH Chemical Genomics Center [NCGC]
U.S. Environmental Protection Agency [EPA]
National Institutes of Environmental Health Sciences [NIEHS]
National Toxicology Program [NTP]
The sonic hedgehog (Shh) pathway is essential for normal embryonic development. Dysregulation of the Shh pathway can cause severe developmental defects in organs. Therefore chemicals that interfere with the pathway are potential developmental toxicants. A cell line designated 3T3Gli1-Luc (DMB/OARSA/CFSAN/FDA, Laurel, MD), a NIH/3T3 derived clone containing stably integrated Gli1-Luc reporter is used to detect chemical interference of the Shh pathway, by changes in the expression of the firefly Luc gene under the control of the Gli1 transcriptional response element. This cell line was used to screen Tox21 libraries for identifying and prioritizing the potential developmental toxicants that interfere Shh pathway.
3T3 Gli1-Luc cells were dispensed at 2,000 per well in 5uL of culture medium into white solid bottom 1536-well plates (Greiner Bio-One, Monroe, NC) using a Multidrop Combi (Thermo Scientific, Waltham, MA) dispenser. The assay plates were incubated at 37 C and 5% CO2 for 4hr, and then 23nL of compounds dissolved in DMSO and positive control were transferred using a Pintool station (Wako, San Diego, CA). The assay plates were incubated at 37C and 5% CO2 for 24hr. For luciferase read, 4uL of Amplite Luciferase reporter gene assay reagent (AAT Bioquest, Inc. Sunnyvale, CA) was added to each well of the assay plates using Flying Reagent Dispenser (FRD, Aurora Discovery, San Diego, CA) and incubated at room temperature for 30min. The luminescence signal was measured using a ViewLux plate reader (Perkin Elmer, Shelton, CT).
With `CC(=O)c1cccc([N+](=O)[O-])c1` the outcome was “inactive”.
With `O=C1c2ccccc2S(=O)(=O)N1CCCCN1CCN(c2ncccn2)CC1` the outcome was “inactive”.
For `Clc1ccc(Cn2c(CN3CCCC3)nc3ccccc32)cc1`, the outcome was “inactive”.
With `CCN(CC)CCNc1ccc(CNC=O)c2sc3ccc(OC)cc3c(=O)c12` the outcome was “inactive”.
For `COc1ccnc(CS(=O)c2nc3ccc(OC(F)F)cc3[nH]2)c1OC` (stereo not given), the outcome was “inactive”.
For `O=C(Cl)c1cc(C(=O)Cl)cc(C(=O)Cl)c1`, the outcome was “inactive”.
In the case of `CCOc1ccc(N=Nc2ccc(/C=C/c3ccc(N=Nc4ccc(OCC)cc4)cc3S(=O)(=O)O)c(S(=O)(=O)O)c2)cc1`, the outcome is reported as “inactive”.
For `COCC(C)OC(C)=O` (stereo not given), the outcome was “inactive”.
With `O=C(O)CNCC(=O)O` the activity change was 0.375% [at 8.39 µM].
For `CC(C)(COC(=O)c1ccccc1)COC(=O)c1ccccc1`, the outcome was “inactive”.
With `O=S(c1cc(Cl)cc(Cl)c1O)c1cc(Cl)cc(Cl)c1O` the outcome was “inactive”.
In the case of `CC(C)OC(=O)C(C)N(C(=O)c1ccccc1)c1ccc(F)c(Cl)c1` (stereo not given), the outcome is reported as “inactive”.
In the case of `O=C(O)c1ccc(S(=O)(=O)O)cc1C(=O)O`, the outcome is reported as “inactive”.
With `CCO[C@H](Cc1ccc(OCCc2ccc(OS(C)(=O)=O)cc2)cc1)C(=O)O` the outcome was “inactive”.
With `COc1ccc(S(=O)(=O)N2C(=O)[C@@](c3ccccc3OC)(N3C[C@H](O)C[C@H]3C(=O)N(C)C)c3cc(Cl)ccc32)c(OC)c1` the outcome was “inactive”.
With `C=C1[C@H]2CC[C@@H]3[C@H]2C(C)(C)CCC[C@]13C` the outcome was “inactive”.
For `CCc1cc(C2=C(C(=O)O)N(c3ccccc3C(F)(F)F)S(=O)(=O)c3ccccc32)cc2c1OCO2`, the outcome was “inactive”.
With `COC(=O)c1ccc(I)cc1S(=O)(=O)NC(=O)Nc1nc(C)nc(OC)n1` the outcome was “inactive”.
In the case of `C=C1C(=C/C=C2\CCC[C@]3(C)[C@@H]([C@H](C)/C=C/[C@@H](O)C4CC4)CC[C@@H]23)C[C@@H](O)C[C@@H]1O`, the outcome is reported as “inactive”.
With `O=[N+]([O-])c1ccc2[nH]ncc2c1` the outcome was “inactive”.
`NCC(=O)O` showed an activity change of -0.0794% [at 18.9 µM].
In the case of `CN(C)C(=O)NC1(c2ccccc2)CCN(CC[C@@]2(c3ccc(F)c(F)c3)CN(C(=O)c3ccccc3)CCO2)CC1`, the outcome is reported as “inactive”.
With `Cc1nn(C)c(Oc2ccccc2)c1/C=N/OCc1ccc(C(=O)OC(C)(C)C)cc1` the outcome was “inactive”.
With `O=C(OCCc1ccccc1)c1ccccc1` the outcome was “inactive”.
With `COc1ccc(C(=O)Nc2nc3ccccc3c(NCc3ccccc3)c2C#N)cc1` the outcome was “inactive”.
With `O=CC1CC=CCC1` (stereo not given) the outcome was “inactive”.
With `CC(C)Cc1ccc(C(C)C(=O)OCc2ccccn2)cc1` (stereo not given) the outcome was “inactive”.
For `C[C@@H]1C[C@H]2[C@@H]3CCC4=CC(=O)C=C[C@]4(C)[C@@]3(F)[C@@H](O)C[C@]2(C)[C@@]1(O)C(=O)COC(=O)c1ccncc1`, the outcome was “inactive”.
In the case of `COc1ccc2cccc(CCNC(C)=O)c2c1`, the outcome is reported as “inactive”.
With `CN1C[C@H]2c3ccccc3Oc3ccc(Cl)cc3[C@@H]2C1` the outcome was “inactive”.
For `C#C[C@]1(O)CC[C@H]2[C@@H]3CCc4cc(OC5CCCC5)ccc4[C@H]3CC[C@@]21C`, the outcome was “inactive”.
With `CCCCCCOC(=O)NC(=N)c1ccc(NCc2nc3cc(C(=O)N(CCC(=O)OCC)c4ccccn4)ccc3n2C)cc1` the outcome was “inactive”.
With `CCCCC(=O)OCC(=O)[C@H]1[C@H](C)C[C@H]2[C@@H]3C[C@H](F)C4=CC(=O)C=C[C@]4(C)[C@@]3(F)[C@@H](O)C[C@@]21C` the outcome was “inactive”.
With `O=C1C(O)=C(O)C(=O)C(O)=C1O` the outcome was “inactive”.
With `N=c1ccn2c(n1)O[C@H]1[C@H](O)[C@@H](CO)O[C@H]12` the outcome was “inactive”.
In the case of `CCNc1cc(O)ccc1C`, the outcome is reported as “inactive”.
For `CCC(Cl)CCC(Cl)C(Cl)CC(Cl)C(Cl)C(Cl)CCl` (stereo not given), the outcome was “inactive”.
With `CC(COCCO)OCCO` (stereo not given) the outcome was “inactive”.
For `O=C1CCC(=O)O1`, the outcome was “inactive”.
For `CN(C)CCCN1c2ccccc2Sc2ccccc21`, the outcome was “inactive”.
